Data reported in the supplement of paper PMC13380429.

System: Vero E6 infected with SARS-CoV-2
Experiment: inhibition of SARS-CoV-2 cytopathic effect; higher = more antiviral protection, active = above 15
Conditions: 48 h

Measured: inhibition of SARS-CoV-2 cytopathic effect

CC1(C)CC(O)CC(C)(C)N1[O] [tempol]
inactive: 1 nM 9.35% | 8.33 nM 1.45% | 100 nM -0.66% | 833.33 nM 1.43% | 10000 nM 1.53%

CC[C@H]1OC(=O)C[C@@H](O)[C@H](C)[C@@H](O[C@@H]2O[C@H](C)C[C@H](N(C)C)[C@H]2O)[C@@H](CC=O)C[C@@H](C)C(=O)/C=C/[C@]2(C)O[C@H]2[C@@H]1C [rosamicin]
inactive: 1 nM 1.84% | 8.33 nM 0.4% | 100 nM -1.22% | 833.33 nM 2.62% | 10000 nM 9.6%

C[C@H](N[C@@H](CCc1ccccc1)C(=O)O)C(=O)N1Cc2ccccc2C[C@H]1C(=O)O [quinaprilat]
inactive: 1 nM -0.56% | 8.33 nM -0.93% | 100 nM -1.42% | 833.33 nM -0.25% | 10000 nM 0.11%

C[C@@H](O)[C@H]1C(=O)N2C(C(=O)O)=C(S[C@@H]3CN[C@H](C(=O)N(C)C)C3)[C@H](C)[C@H]12 [meropenem]
inactive: 1 nM 0.11% | 8.33 nM 1.38% | 100 nM 0.18% | 833.33 nM 6.2% | 10000 nM -0.92%

C[C@]12C=CC(=O)C=C1CC[C@@H]1[C@@H]2CC[C@]2(C)OC(=O)CC[C@@H]12 [Testolactone]
inactive: 1 nM -1.05% | 8.33 nM -0.81% | 100 nM -0.43% | 833.33 nM -1.59% | 10000 nM 11.2%

CC[C@H]1[C@@H](O)[C@@H]2[C@H](CC[C@]3(C)[C@@H]([C@H](C)CCC(=O)O)CC[C@@H]23)[C@@]2(C)CC[C@@H](O)C[C@@H]12 [obeticholic-acid]
inactive: 1 nM 0.365% | 8.33 nM 1.41% | 100 nM 1.03% | 833.33 nM 2.73% | 10000 nM 1.65%

CCOP(=S)(OCC)Oc1cc(C)nc(C(C)C)n1 [dimpylate]
inactive: 1 nM 1.47% | 8.33 nM -0.54% | 100 nM 2.07% | 833.33 nM 1.11% | 10000 nM -3.47%

C[N+](C)(C)CCOC(N)=O [carbachol]
inactive: 1 nM 1.16% | 8.33 nM 1.84% | 100 nM -1.48% | 833.33 nM 2.68% | 10000 nM 4.16%

O=C(O)CCCCCCNC1c2ccccc2CCc2ccccc21 [amineptine]
inactive: 1 nM -0.8% | 8.33 nM -0.3% | 100 nM -1.15% | 833.33 nM -1.42% | 10000 nM -0.04%

COc1ccc(CC2NCCc3c2[nH]c2ccc(C)cc32)c(Cl)c1OC (stereo not given)
inactive: 1 nM 0.04% | 8.33 nM 1.87% | 100 nM 6.67% | 833.33 nM -1.77% | 10000 nM -7.05%

CC1(C)CC(=O)c2c(C(F)(F)F)nn(-c3ccc(C(N)=O)c(N[C@H]4CC[C@H](O)CC4)c3)c2C1
inactive: 1 nM 1.9% | 8.33 nM 1.97% | 100 nM -3.3% | 833.33 nM -1.33% | 10000 nM -0.66%

C#C[C@]1(OC(=O)CCCCCC)CC[C@H]2[C@@H]3CCC4=CC(=O)CC[C@@H]4[C@H]3CC[C@@]21C [norethisterone-enanthate]
inactive: 1 nM 2.31% | 8.33 nM 0.16% | 100 nM 0.91% | 833.33 nM -1.87% | 10000 nM -1.58%

CN(C)CCNc1nc2cc(O)ccc2c2c1C(=O)c1ccccc1-2
inactive: 1 nM 0.16% | 8.33 nM 1.19% | 100 nM -1.3% | 833.33 nM -7.91% | 10000 nM -23.6%

CN(C)C(=O)c1ccc(S(=O)(=O)c2ccc(NC(=O)[C@@](C)(O)C(F)(F)F)c(Cl)c2)cc1
inactive: 1 nM -0.45% | 8.33 nM 0.49% | 100 nM 0.27% | 833.33 nM 0.59% | 10000 nM -3.54%

Cc1cc(C(C)(C)C)cc(C)c1CC1=NCCN1 [xylometazoline]
inactive: 1 nM -7.36% | 8.33 nM -8.77% | 100 nM -5.88% | 833.33 nM -7.35% | 10000 nM -6.68%

CS(=O)(=O)c1ccc([C@@H](O)[C@@H](CF)NC(=O)C(Cl)Cl)cc1 [florfenicol]
inactive: 1 nM -5.27% | 8.33 nM -3.73% | 100 nM -3.16% | 833.33 nM 0.63% | 10000 nM -0.52%

Oc1c(Cl)cc(Cl)cc1Sc1cc(Cl)cc(Cl)c1O [bithionol]
inactive: 1 nM 0.29% | 8.33 nM 0.59% | 100 nM -0.92% | 833.33 nM -0.55% | 10000 nM 2.32%
